Measurements from the supplement of paper PMC6555819.

These sequences were tested on VDR:RXRa (NR concentration 270 nM, RXRa partner concentration 90 nM) (assay: PBM binding z-score (relative to random genomic background probes); higher = stronger binding; sequences stand for … in GC…GCGATTGACAGCGTAGAATGAAGG).
Protocol: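 Protein-binding microarray (Agilent 4x180K custom design, double-stranded 60-nt probes: 5' GC cap, 34-nt variable region, 24-nt constant primer region; full probe sequence given). Purified or IVT nuclear receptor:RXRα heterodimers (3:1 NR:RXRα, mostly 270:90 nM) or homodimers were incubated for 1 h in PBS with 2% milk and no ligand, then detected with Alexa488 antibodies. Fluorescence from o1-orientation probes (~5 replicates averaged) was converted to z-scores against 500 random hg19 background probes. Variable regions are seed direct-repeat (DR0–DR5) sites, all their single-nucleotide variants and half-site ablations.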
ACTAGTTTGTCAGCTGAGGTCACACACAATTCGG gave a PBM binding z-score of 4.34. GCTTGTAGATCAAAGTTAAGAAAGACTAAGCTAA showed a PBM binding z-score of -0.483. Work on CCTAGCTGGCCAATCTGGGTCACTCAAGGCTTGA yielded a PBM binding z-score of 0.147. CCTTACGGGTTACTGACAGGTTATAGCATTTGGA was tested, and the PBM binding z-score was 0.637. For CCTCGGAGGACAGAACGTCAGAGCTGTCCGCTTT, the PBM binding z-score was -0.754. TCTGCTAGGTCAGTTGGTAAGCTAACGAGCTGCC showed a PBM binding z-score of -0.00155. Sequence CCAGACAGGTGGGAAGGTAACTCAGCCTCGATTA has a PBM binding z-score of -0.285. GGAACGAGGGCAAGTTGATAGCGGAGTTTGATGG showed a PBM binding z-score of 0.636. CCTGACGGGTCACTCCAGGTTATAGCATCGGAGT showed a PBM binding z-score of 3.46. CGAACAAGGTCAAGGACAGTGAATCTCCGCACGC showed a PBM binding z-score of 4.11. Work on AACTCTAGGTAAAAGTTCAGTGAATCCCGAGGAT yielded a PBM binding z-score of 1.11. With CAAACTAGCTCACAGAGGTCAAAGTCCGTGCGTA the PBM binding z-score was 5.02. CCTACTGGGCCAAAGTCATTGATCAGTCAAAGCA was tested, and the PBM binding z-score was -0.45. CCAGACAGGTGAATGGTAACTCAGTCTGGTACGC was tested, and the PBM binding z-score was -0.231. For ATCGAAAGGTCGAGGGTGAGTATACCCACCCGAA, the PBM binding z-score was 2.68. For CCAGACAGGTGAAAGGTAACTCGGTCTGGTACGC, the PBM binding z-score was 0.865. CGTCCCAGGTCAGAGAGGTCAGTGAATGCCGAGT showed a PBM binding z-score of 6.8. In the case of AGAATGAGGTTAAGATGAGGGAAACAGAATACAT, the PBM binding z-score is reported as 1.43. CGAACAAGGTCAGAACAGGACAGTGAAGGATGAT showed a PBM binding z-score of 3. For TCTTGTAGATCAGCAGGTTCAGAAAGCTGGCCAA, the PBM binding z-score was 3.4. For TCTAGTTGGTCACGGTGGTCACACACGACGGGTA, the PBM binding z-score was 0.961. TCTTGTAGATCAAATGTTAAGAAAGCCGAAGCCT showed a PBM binding z-score of 0.366. Work on CCTCGGAGCACAACAGGAGGTCAGAGCTGCCAGA yielded a PBM binding z-score of 1.32. ACTTACGGGTCAACGAGGGTATAGCACGCGTATA was tested, and the PBM binding z-score was 7.1. Work on TAGCCGAGGTCATGCGGGCCAGTATAGTGTCGGC yielded a PBM binding z-score of 5.82. For ATCTCTAGGTAAAGTTCAGTGACAGATCGATAGA, the PBM binding z-score was 1.63. TCTGCTAGCTCAGTTGGTCAGCTAACGAGCTGCC was tested, and the PBM binding z-score was -0.839. ATCGAAAGGTCGACGAGGTGTGTATACACCGTTT showed a PBM binding z-score of 3.81. ACTACTTGGTCAGCTGAGGTCACACACAATTCGG gave a PBM binding z-score of 4.74. Sequence ATCTCTAGGTAACCAAGTTCAGTAAATGCCGAAC has a PBM binding z-score of 4.07. TCTATTAGATGATTAGGGCAACCGAAACAGCGGA gave a PBM binding z-score of 0.44. TCTTGTAGATCAAGGAGGTTAAGAAAGCCTGAGT was tested, and the PBM binding z-score was 1.26. CCTCGGAGGACAGAAGTTCAGAGCTGTCCGCTTT was tested, and the PBM binding z-score was 0.197. In the case of GATACAGGGTCAGCTAGAGGCTAGAGTATGGAAA, the PBM binding z-score is reported as 2.67. Work on ACAGACAGGTGAGTGTAGGTAACTCAGCTGGACG yielded a PBM binding z-score of -0.371. CCTTAAGGGTCACTCCAGGTTATAGCATCGGAGT was tested, and the PBM binding z-score was 5.13. ATATGTAGGTTAAGGATCATTCAGGTTGGTTCGC showed a PBM binding z-score of 1.45. Sequence TCTATTAGTTGATTAGGGCAAGCGAAACAGCGGA has a PBM binding z-score of 0.402. Work on TTATCAAGGTGAAGGTCGTTGATCCCTCTGTAGA yielded a PBM binding z-score of 1.55. Work on TGAATGAGGTTATAAGATCAGTGAACGTTGCAAA yielded a PBM binding z-score of 1.14.
